Values joined by “and” are separate entries in the source; they are usually repeats but may differ in a detail not shown here. Identical values can stand only once. Results filed as inconclusive are left out. Where a call stands in place of a potency, no number is given. Active and inactive are the calls of the source. Unless noted, calls follow the shape of the full dose curve.
Assay: qHTS assay for small molecules that induce genotoxicity in human embryonic kidney cells expressing luciferase-tagged ATAD5 (AID 651632; active = well fitted activation curve with a large enough effect in the repeat runs; also: nearly all actives have a fitted effect of over 15% in size)
Conditions: HEK293T ATAD5-luciferase induction, 16 h; series mostly up to 83.3 µM
Outline: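 Test compounds were delivered by pin tool onto HEK293T reporter cells (2,000/well) expressing ATAD5 fused to luciferase. After 16 hr at 37C, 5% CO2, Amplite was added for 30 min at room temperature and luminescence was measured.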

Compound	Potency
O=C(N/N=C/c1ccc([N+](=O)[O-])o1)c1cc([N+](=O)[O-])cc([N+](=O)[O-])c1O	inactive
O=C(O)C(O)C(O)C(=O)O (stereo not given)	inactive
CCC1(CCC(C)C)C(=O)NC(=O)NC1=O	inactive

Assay: qHTS assay for small molecule agonists of the p53 signaling pathway - cell viability (AID 651633); also: nearly all actives have a fitted effect of over 30% in size; also: potency is read from the fitted curve at half-maximal effect
Conditions: p53RE-bla HCT-116 viability, ATP luminescence, 16 h; series mostly up to 83.3 µM
Outline: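 Viability counter-read: CellTiter-Glo luminescence (30 min, room temperature) in the same p53RE-bla plates. These plates had been exposed to compounds for 16 h at 37 C.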

Compound	Potency
C=CC(=O)OCC	inactive
C=CCc1ccccc1O	inactive
Nc1ccc2c(c1)Cc1ccccc1-2	inactive
C[C@H]1[C@@H]2Cc3ccc(O)cc3[C@@]1(C)CCN2C	inactive
CCC(C)(C)c1ccc(O)c(C(C)(C)CC)c1	21.4 µM (active) and 27.3 µM (active)
O=S(=O)(Cl)Cl	inactive
O=P(OCC(Br)CBr)(OCC(Br)CBr)OCC(Br)CBr (stereo not given)	inactive
CCC(C)Cl (stereo not given)	inactive
CC1(C)[C@H](C(=O)O[C@H](C#N)c2cccc(Oc3ccccc3)c2)[C@@H]1C=C(Br)Br	inactive
OC[P+](CO)(CO)CO	inactive
O=C(O)c1cc(Cl)ccc1Cl	inactive
Nc1cccc2ccccc12	inactive
O=C(Cc1ccccc1)c1ccccc1	inactive
CCC1(CC)C(=O)NC(=O)NC1=O	inactive
CC(C)(C)N(NC(=O)c1ccc(Cl)cc1)C(=O)c1ccccc1	inactive
CC(=O)NNc1ccccc1	inactive
c1ccc2sc(SNC3CCCCC3)nc2c1	inactive
CCC1CCC(=O)O1 (stereo not given)	inactive
O=C(O)CCCOc1ccc(Cl)cc1Cl	inactive
O=[N+]([O-])c1cc(Cl)c(Cl)cc1Cl	inactive
Nc1ccccc1C(=O)OCCc1ccccc1	inactive
CC(C)(C)CC(C)(C)c1ccc(O)cc1	29.8 µM (active) and 30.6 µM (active)
CN1C(=O)CN=C(c2ccccc2)c2cc([N+](=O)[O-])ccc21	inactive
NC(=S)c1c(Cl)cccc1Cl	inactive
CC(=O)OC(c1ccccc1)C(Cl)(Cl)Cl (stereo not given)	inactive

Assay: qHTS assay for small molecules that induce genotoxicity in human embryonic kidney cells expressing luciferase-tagged ATAD5 - cell viability (AID 651634); also: nearly all actives have a fitted effect of over 25% in size; also: potency is read from the fitted curve at half-maximal effect
Conditions: HEK293T ATAD5-luc cells viability, CellTiter-Fluor, 15.5 h; series mostly up to 83.3 µM
Outline: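 Quantitative high-throughput format. HEK293T cells expressing ATAD5 fused to luciferase were plated at 2,000 cells/well and treated 15.5 hr with compound versus DMSO. Viability was determined by fluorescent live-cell protease substrate, 30 min at 37C.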

Compound	Potency
C=CC(=O)OCC	inactive
C=CCc1ccccc1O	inactive
Nc1ccc2c(c1)Cc1ccccc1-2	inactive
C[C@H]1[C@@H]2Cc3ccc(O)cc3[C@@]1(C)CCN2C	inactive
COC1=CC(=O)O[C@@H](/C=C/c2ccc3c(c2)OCO3)C1	inactive
CCC(C)(C)c1ccc(O)c(C(C)(C)CC)c1	53.9 µM (active)
O=C(O)c1cc(I)cc(I)c1I	inactive
CCCCCBr	inactive
O=S(=O)(Cl)Cl	inactive
O=P(OCC(Br)CBr)(OCC(Br)CBr)OCC(Br)CBr (stereo not given)	inactive
CCCCCCCCCCCC[N+](C)(C)CCOc1ccccc1	29.8 µM (active) and 61.1 µM (active)
[Cl-].[Cl-].[Hg+2]	5.31 µM (active) and 30.5 µM (active) and 61.1 µM (active)
CC1(C)[C@H](C(=O)O[C@H](C#N)c2cccc(Oc3ccccc3)c2)[C@@H]1C=C(Br)Br	inactive
OC[P+](CO)(CO)CO	inactive
O=C(O)c1cc(Cl)ccc1Cl	inactive
CC(=O)NNc1ccccc1	10.8 µM (active)
c1ccc2sc(SNC3CCCCC3)nc2c1	inactive
CCC1CCC(=O)O1 (stereo not given)	inactive
O=[N+]([O-])c1cc(Cl)c(Cl)cc1Cl	inactive
Nc1ccccc1C(=O)OCCc1ccccc1	inactive
CC(C)(C)CC(C)(C)c1ccc(O)cc1	61.1 µM (active)
CC(=O)OC(c1ccccc1)C(Cl)(Cl)Cl (stereo not given)	inactive

Source: PubChem BioAssay (Tox21)
